Screening data: PubChem BioAssay, National Center for Advancing Translational Sciences (NCATS)
This is a sample that favours compounds with a hit; in the whole collection about 21% have one here.
Pf growth 96h = P. falciparum growth inhibition at 96 hours; AID 504834; 6.9% of 320,000 active; P. falciparum luciferase reporter growth, 96 h; Potency, µM (highest dose often 28.7 µM), inactives show at the top dose activity change, negative = inhibition, actives largely listed as inhibitors; further: potency means the concentration at half of the fitted maximal effect; on the % scale 0 is the no-effect control and ±100 the full control effect
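P. falciparum expressing integrated firefly luciferase grown in erythrocytes (2% hematocrit, 0.05% parasitemia final) with compounds for 96 hours at 37 C, 5% CO2. Growth inhibition read as loss of luminescence after adding luciferase detection reagent.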
Shiga inhibitor = blocks Shiga toxin action in Vero cells; Vero cells, Shiga toxin protein synthesis inhibition reporter; inhibition, % at 38.7 µM; 9.2% of 290,000 active; in the data active means inhibition mostly above about 28%, no sharp cut-off; inactive means mostly below about 43%; further: 0% is about no effect
Cycloheximide cs = affects cycloheximide protein synthesis inhibition readout, counter-screen | 12% of 300,000 active | cell reporter, cycloheximide protein synthesis inhibition counterscreen | max response, %; in the data active means max response mostly above about 13%, no sharp cut-off; inactive means mostly below about 14%; further: read at 38.3 µM for the half of the compounds with a filed dose; 0% is about no effect
HCV inh = blocks hepatitis C virus | AID 651820 | Huh7.5.1 HCVcc-Cre infection, luciferase reporter, 44 h | Potency, µM (doses to about 41.8 µM), for inactives: at the top dose activity change, negative = inhibition, hits mostly inhibitors | 3.4% of 340,000 active; further: potency means the concentration at half of the fitted maximal effect; on the % scale 0 is the no-effect control and ±100 the full control effect
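Cells seeded at 1,000/well and cultured 4 h, then compounds added followed by HCVcc-Cre virus (~0.5 moi). After 44 h further culture, luciferase substrate was added, plates held 15 min at room temperature, and luminescence read for 15 sec.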
Pf growth 48h = inhibits P. falciparum growth in the first generation, 48 h. P. falciparum luciferase growth in erythrocytes, 48 h. Potency, µM (series often up to 28.7 µM), inactives show top-dose activity change, negative = inhibition, actives largely listed as inhibitors. 5.9% of 310,000 active. AID 504832; further: potency means the concentration at half of the fitted maximal effect; on the % scale 0 is the no-effect control and ±100 the full control effect
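Growth was read as firefly luciferase luminescence after a 48 h, 37 C, 5% CO2 exposure of compounds to reporter-bearing P. falciparum cultures (0.1% parasitemia, 2% hematocrit final) in Albumax-supplemented RPMI 1640.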
HCMV antiviral = inhibitors of human cytomegalovirus; HFF cells, HCMV-luciferase reporter, 72 h; hits give low values; activity change, negative = inhibition, % at 57.5 µM; 4.5% of 410,000 active; in the data active means activity change below about -60%; inconclusive means no clear call, values can overlap the other calls; inactive means above about -39%; further: on the % scale 0 is the no-effect control and ±100 the full control effect
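After 16 h attachment at 37C, HFF cells received test compound and HCMV-luciferase (1 PFU/cell); reporter luminescence read 72 h later, data normalized against buffer-only and known inhibitor Salinomycin.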
The depositor's hits bear a star. Unless noted, the call rests on the fitted dose curve; in most records, active means well fitted inhibition curve with a large enough effect; inconclusive means small, poorly fitted or top-dose-only effect, or another doubt; inactive means no such curve, though single readings can be large or run the other way.

For CC1CC2(C)Oc3ccccc3CC2C(C)C1CNCCCN(C)C (stereo unspecified) the results were Pf growth 96h inconclusive, Shiga inhibitor -22.8, Cycloheximide cs -2.2, HCV inh inconclusive, Pf growth 48h inconclusive and HCMV antiviral -98.5*.
Cc1cccc(N(C)C(=O)c2cc3cc4ccc(C)cc4nc3o2)c1 was read as Pf growth 96h 12.6%, Shiga inhibitor active, Cycloheximide cs 38.6*, HCV inh -5.4%, Pf growth 48h -18.1% and HCMV antiviral 0.7.
Screening CN(C)c1ccc(NC(=O)C(=O)NCCOc2ccccc2)cc1 returned Pf growth 96h inconclusive, Shiga inhibitor 19.5, Cycloheximide cs 3.9, HCV inh 18.7%, Pf growth 48h 15.9% and HCMV antiviral 3.6.
`CC(=O)OCC(=O)c1ccc2ccn(C(C)=O)c2c1` gave Pf growth 96h 10.4µM*, Shiga inhibitor 31.8, Cycloheximide cs 25.1*, HCV inh -9.7%, Pf growth 48h 3.8% and HCMV antiviral -15.9.
O=C(CCc1nc2ccccc2s1)Nc1ccccc1 was read as Pf growth 96h 16.0%, Shiga inhibitor 21.9, Cycloheximide cs 10.6*, HCV inh 18.6%, Pf growth 48h 5.6% and HCMV antiviral -19.1.
O=C(Cc1ccc(NC2=NC3CS(=O)(=O)CC3S2)cc1)NCc1ccc(Cl)cc1 (stereo unspecified) was read as Pf growth 96h inconclusive, Shiga inhibitor -0.4, Cycloheximide cs -0.7, HCV inh -4.5%, Pf growth 48h 15.9% and HCMV antiviral 12.9.
COCCCNC(=O)c1c[nH]c2ccc(S(=O)(=O)N3CCc4ccccc43)cc2c1=O was read as Pf growth 96h 5.0%, Shiga inhibitor -7.2, Cycloheximide cs -1.1, HCV inh inconclusive, Pf growth 48h 11.7µM* and HCMV antiviral 0.0.
Cc1cc2nc(C3CCN(Cc4nnnn4Cc4cccs4)CC3)[nH]c2cc1C was read as Pf growth 96h -2.4%, Shiga inhibitor 20.7, Cycloheximide cs 3.9, HCV inh 11.2µM*, Pf growth 48h inconclusive and HCMV antiviral 18.7.
COc1ccc(CCNC(=O)Nc2cccc([N+](=O)[O-])c2)cc1 was read as Pf growth 96h 13.1µM*, Shiga inhibitor 10.3, Cycloheximide cs -3.2, HCV inh 3.8%, Pf growth 48h 16.7% and HCMV antiviral -38.8.
Screening O=C(NC(c1ccc(-c2ccccc2)cc1)c1cnccn1)C1CCN(CCOc2ccc(F)cc2)CC1 (stereo unspecified) returned HCMV antiviral -7.4.
For COCCN(C(=O)COC(=O)/C=C/c1ccco1)c1c(N)n(Cc2ccccc2)c(=O)[nH]c1=O the results were Pf growth 96h inconclusive, Shiga inhibitor 8.6, Cycloheximide cs 6.0, HCV inh 1.0%, Pf growth 48h -9.1% and HCMV antiviral 12.5.
CCCN(CC(=O)Nc1ccccc1C)C(=O)c1cccc(S(=O)(=O)N2CCN(c3ccccc3)CC2)c1 was read as Pf growth 96h inconclusive, HCV inh -9.1%, Pf growth 48h inconclusive and HCMV antiviral -11.8.
CCCCCc1nc2ccccc2c(=O)n1-c1ccc(Cl)cc1[N+](=O)[O-] was read as Pf growth 96h 13.1µM*, Shiga inhibitor 2.4, Cycloheximide cs -4.4, HCV inh 9.2%, Pf growth 48h 4.65µM* and HCMV antiviral 3.7.
COC(=O)c1ccc(OCC(=O)NC2CCCCCC2)cc1 was read as Pf growth 96h inconclusive, Shiga inhibitor 39.5*, Cycloheximide cs 25.2, HCV inh -9.8%, Pf growth 48h 2.1% and HCMV antiviral -4.6.
Screening CCCCCN1C(C(=O)c2ccccc2)=C(OC(=O)CC)c2ccccc2S1(=O)=O returned HCMV antiviral -104.4*.
For O=C(NC(C(=O)N/N=C/c1c2ccccc2cc2ccccc12)c1n[nH]c(=O)c2ccccc12)c1ccccc1 (stereo unspecified) the results were Pf growth 96h 13.1µM*, Shiga inhibitor -5.2, Cycloheximide cs -3.8, HCV inh 2.51µM*, Pf growth 48h 11.7µM* and HCMV antiviral 48.9.
Screening O=C(CC1(O)C(=O)N(C/C=C/c2ccccc2)c2ccccc21)c1ccccn1 (stereo unspecified) returned Pf growth 96h 21.1%, Shiga inhibitor -16.6, Cycloheximide cs -8.4, HCV inh -9.7%, Pf growth 48h -12.8% and HCMV antiviral -70.7*.
For CCOc1cc2c3c(c1)C1(Nc4ccccc4S1)C(=O)N3C(C)(C)CC2C (stereo unspecified) the results were Pf growth 96h inconclusive, Shiga inhibitor 5.8, Cycloheximide cs 2.3, HCV inh inconclusive and HCMV antiviral 35.1.
`Cc1nnc(NC(=O)CSc2nnc3c(n2)[nH]c2ccc(Br)cc23)s1` gave Pf growth 96h 6.3%, Shiga inhibitor -10.7, Cycloheximide cs 1.0, HCV inh -10.6%, Pf growth 48h 39.6% and HCMV antiviral -2.4.
COc1ccc(/C=C2\COc3ccccc3C2=O)cc1OC was read as Pf growth 96h -65.4%, Shiga inhibitor 65.3*, Cycloheximide cs 45.3*, HCV inh -26.8%, Pf growth 48h 15.3% and HCMV antiviral inconclusive.
`c1ccc(-c2ccc(SCc3cccnc3)nn2)nc1` gave Pf growth 96h -16.7%, Shiga inhibitor 136.7*, Cycloheximide cs 27.5*, HCV inh -5.4%, Pf growth 48h 153.6% and HCMV antiviral 69.5.
Screening COc1ccc(-c2cc(C(F)(F)F)nc(-n3ccnc3)n2)cc1 returned Pf growth 96h inconclusive, Shiga inhibitor 24.0, Cycloheximide cs 16.7, HCV inh inconclusive, Pf growth 48h 43.0% and HCMV antiviral -29.1.
For Cn1nccc1NC(=O)Nc1cccc(Cl)c1 the results were Pf growth 96h -3.3%, Shiga inhibitor -1.5, Cycloheximide cs -1.7, HCV inh 4.7%, Pf growth 48h -3.1% and HCMV antiviral -32.7.
COc1ccccc1N1C(=O)C(Cl)=C(Nc2ccccc2O)C1=O was read as Pf growth 96h 32.4%, Shiga inhibitor 102.5*, Cycloheximide cs 31.5*, HCV inh -4.3%, Pf growth 48h 7.9% and HCMV antiviral -24.4.
`Oc1ccccc1C=Nc1ccccc1-c1nc2ccccc2[nH]1` gave Pf growth 96h -1.1%, Shiga inhibitor 75.3*, Cycloheximide cs 38.3*, HCV inh -5.7%, Pf growth 48h 7.5% and HCMV antiviral -32.7.
Screening COc1ccc(OC)c(C(=O)c2coc3ccc(OCC(=O)O)cc23)c1 returned Pf growth 96h 114.5%, Shiga inhibitor -1.0, Cycloheximide cs -4.8, HCV inh -5.6% and HCMV antiviral 18.8.
For O=C(NCCc1ccccc1)C(=O)N/N=C/c1ccc2c(c1)OCO2 the results were Pf growth 96h 45.4%, Shiga inhibitor 20.3, Cycloheximide cs 4.6, HCV inh 2.3%, Pf growth 48h 36.9% and HCMV antiviral 1.7.
`N#Cc1ccc(NC(=O)Nc2ccc(Oc3ccc(NC(=O)Nc4ccc(C#N)cc4)cc3)cc2)cc1` gave Pf growth 96h inconclusive, Shiga inhibitor 27.5, Cycloheximide cs 6.1, HCV inh inconclusive, Pf growth 48h 1.65µM* and HCMV antiviral -82.4*.
For O=C(NCc1ccccc1CN1CCCC1)c1ccc(Cl)c(N2CCCC2=O)c1 the results were Pf growth 96h inconclusive, HCV inh 17.8µM*, Pf growth 48h inconclusive and HCMV antiviral -34.2.
